This is one part of the list. Unmarked numbers belong to inactive results. The source made the active and inactive calls.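 How the source made its calls: active means cytotoxicity above 50% in each of four replicates; inactive means the rest.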
Assay: AML12 hepatocyte cytotoxicity, confirmation, cytotoxicity control for hepatic lipid droplet formation project, cell-based, single concentration (AID 463219);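 further: compound exposure lasted overnight at 37 °C before the ATP read; 0% = DMSO-treated cells and 100% = wells with no cells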
Conditions: AML12 mouse hepatocyte viability, ATP luminescence; at 50 µM; stronger effect = higher value; cells loaded with 100 µM oleic acid
Compound `CCOc1ccc(CCNC(=O)Nc2ccccc2)cc1OCC` has a cytotoxicity of 12.3%.
`O=C1Nc2ccc(Br)cc2/C1=N/N=C/C1=C(N2CCOCC2)C(=C\c2ccccc2)/CC1` showed a cytotoxicity of -0.325%.
`Cc1cc(NC(=O)CSc2nc(C(C)C)nc3sc4c(c23)CCC(C)C4)no1` (stereo not drawn) gave a cytotoxicity of 10.1%.
With `CCCc1ccc(-c2csc(NC(=O)Cc3cccs3)n2)cc1` the cytotoxicity was 14%.
For `COc1cccc(/C=C(/CC(=O)Nc2ccc(N3CCOCC3)cc2)c2nc3ccccc3s2)c1`, the cytotoxicity was 9.53%.
For `Cc1cc(C(=O)NC2CCCc3c2cnn3-c2cccc(C)c2C)c(C)o1` (stereo not drawn), the cytotoxicity was 14.5%.
`CCOc1ccc(CCNC(=O)CCc2nnc3ccc(N4CCCC4)nn23)cc1OCC` showed a cytotoxicity of 2.1%.
With `Cc1ccc(N2C(=O)C(NC(=O)c3c(F)cccc3F)(C(F)(F)F)C3=C2CC(C)(C)CC3=O)cc1` (stereo not drawn) the cytotoxicity was 13.2%.
Compound `COc1ccc(Cl)cc1NC(=O)CN(C)C(=O)CCCc1c[nH]c2ccccc12` has a cytotoxicity of 22.5%.
For `Cn1c(=O)[nH]c(=O)c2c1nc(N1CCN(C(c3ccccc3)c3ccccc3)CC1)n2CCO`, the cytotoxicity was 77.5% (active).
In the case of `COc1ccc(/C=C(\NC(=O)c2ccc(OCC(C)C)cc2)C(=O)OCc2ccco2)cc1`, the cytotoxicity is reported as 7.73%.
Compound `COc1ccc(C(C(=O)NC(C)(C)C)N(Cc2ccc(F)cc2)C(=O)CCC(=O)Nc2cc(C)on2)cc1` (stereo not drawn) has a cytotoxicity of 10.5%.
Compound `CCCN(CCC)c1ccc(C(O)c2nnc(-c3ccccc3)o2)cc1` (stereo not drawn) has a cytotoxicity of 6.65%.

Source: PubChem BioAssay AID463219 (Sanford-Burnham Center for Chemical Genomics, 2010)
